Hits are enriched below; roughly 28% of the tested compounds scored in any of these assays.
D1 allo mod – D1 CRE-luciferase signal change, two-sided – cell-based, HEK293 D1, dopamine EC30, D1 allosteric modulator project, primary screen. D(1A) dopamine receptor (Homo sapiens), P21728. dopamine EC30 potentiation; actives deviate in either direction. B-score at 10 µM. 5.9% of 58,000 active. AID 641, 2007;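 active = luminescence count or its row- and column-corrected plate score outside the 99.7% band of the plate's sample wells, on either side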
Target sequence (P21728 whole entry, looked up): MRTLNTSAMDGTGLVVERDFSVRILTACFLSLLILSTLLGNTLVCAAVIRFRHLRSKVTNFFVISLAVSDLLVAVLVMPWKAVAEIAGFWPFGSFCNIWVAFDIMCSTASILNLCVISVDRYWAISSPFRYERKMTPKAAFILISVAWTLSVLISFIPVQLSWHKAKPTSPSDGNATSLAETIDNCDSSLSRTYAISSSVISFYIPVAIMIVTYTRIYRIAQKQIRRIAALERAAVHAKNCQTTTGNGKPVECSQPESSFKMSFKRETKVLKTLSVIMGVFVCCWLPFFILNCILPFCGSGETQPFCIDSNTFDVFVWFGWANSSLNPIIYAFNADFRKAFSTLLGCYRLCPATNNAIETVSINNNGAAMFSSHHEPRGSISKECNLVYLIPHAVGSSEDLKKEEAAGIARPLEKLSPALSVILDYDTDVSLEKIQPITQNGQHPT
hDAT+cocaine – changed hDAT dopamine uptake under cocaine IC80, either direction, primary screen, cocaine antagonist project, cell-based, LLC-PK1 hDAT, [14C]-dopamine uptake, MLSMR | Sodium-dependent dopamine transporter (Homo sapiens), Q01959 | LLC-PK1 hDAT cells, [14C]-dopamine uptake with cocaine IC80; actives deviate in either direction | B-score at 10 µM | 1.3% of 110,000 active;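 active = Z score or B-score, a plate-position-corrected score, falls beyond the plate's 99.7% confidence bounds, in either direction; inactive = both scores lie inside the 99.7% bounds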;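 note: scored against the spread of the other compound wells on the same plate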
CYP2C19 inh – blockers of cytochrome P450 2C19 activity – biochemical, luminescence, ADME assay, primary screen; P33261; CYP2C19 Supersomes, luciferin-H EGE luminescence, 30 min; inhibition, % at 5 µM; 21% of 96,000 active; AID 778, 2007;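 active = CYP2C19 inhibition above a set limit at 5 µM in the primary screen, cut at about 50% in these data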;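 note: plate controls were negative control wells for no effect and 2.5 mM tranylcypromine positive control for full effect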
CYP2C19 activ – human CYP2C19 activators, primary screen, biochemical, luminescence. Cytochrome P450 2C19 (Homo sapiens), P33261. recombinant CYP2C19, luciferin-H EGE luminescence; hits give high values; 0 = fully inhibited enzyme, 1 = untreated enzyme. activation factor at 5 µM. 96,000 tested, under 10 active. AID 1025, 2008;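 active = activation factor of at least 2 at 5 µM in the primary screen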;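 note: 0 = wells with 2.5 mM tranylcypromine and 1 = vehicle-only wells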
CYP2C9 inh – blockers of cytochrome P450 2C9 activity – biochemical, luminescence, ADME assay, primary screen; CYP2C9 Supersomes, luciferin-H conversion; P11712; AID 777, 2007; inhibition, % at 5 µM; 20% of 96,000 active;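 active = blocking of liver enzyme CYP2C9 beyond about 50% at 5 µM, limit read from the data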
CYP2C9 act – human CYP2C9 activators, primary screen, biochemical, luminescence. Cytochrome P450 2C9 (Homo sapiens), P11712. recombinant CYP2C9, luciferin-H conversion; hits give high values; factor 1 = untreated enzyme, 0 = blocked. activation factor at 5 µM. 1.4% of 96,000 active;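 active = activation factor of 2 or more for CYP2C9 at a 5 µM dose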;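 note: 0 = sulfaphenazole-blocked wells and 1 = vehicle-only wells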
* = called active by the depositor; . = not tested or not shown.

SMILES	D1 allo mod	hDAT+cocaine	CYP2C19 inh	CYP2C19 activ	CYP2C9 inh	CYP2C9 act
COC(=O)C(C)Sc1nnc(Cc2cc(=O)[nH]c(=O)[nH]2)n1-c1ccc(OC)cc1 (stereo not drawn)	-0.043	-0.51	1	1	9	0.9
COc1ccc(S(=O)(=O)N2CCC(C)CC2)cc1Br	0.33	1.5	71*	0.3	-194	2.9*
O=C1C(=O)N(CCCn2ccnc2)C(c2cccnc2)/C1=C(/O)c1ccc(F)cc1 (stereo not drawn)	-0.017	-0.71	-2	1	89*	0.1
O=C(Cn1nc(C(F)(F)F)c2c1CCC2)NCc1ccc(Cl)cc1	.	-0.13	.	.	.	.
O=C(Cc1cccs1)N1CCN(c2ccc(F)cc2)CC1	.	-0.71	.	.	.	.
CCCC1C2C(=O)N(c3ccccc3OC)C(=O)C2ON1c1ccccc1 (stereo not drawn)	-0.03	-0.35	95*	0.1	70*	0.3
COc1ccc(OC)c(CNC(=O)Cc2c(C(=O)O)[nH]c3ccccc23)c1	.	-0.023	-4	1	18	0.8
O=C(CCc1ccccc1)n1nc(-c2ccco2)nc1SCc1ccccc1	.	.	23	0.8	10	0.9
COc1ccc(S(=O)(=O)n2nc(OC(=O)c3ccccc3Br)cc2N)cc1	0.58	.	45	0.6	93*	0.1
Cc1ccc2nc(C)cc(Nc3ccc4c(c3)OCCO4)c2c1	.	-0.47	20	0.8	68*	0.3
COc1cc(C(=O)N2CCN(C(=O)C(Cc3cc(C)ccc3C)NC(C)=O)CC2)cc(OC)c1OC (stereo not drawn)	-0.52	0.015	.	.	.	.
O=C(NCCF)[C@H]1C[C@@H]1[C@H](NP(=O)(c1ccccc1)c1ccccc1)c1ccccc1	.	0.35	.	.	.	.
COC(=O)CSC1=C(C#N)C(c2ccc(F)cc2)CC(=O)N1 (stereo not drawn)	-0.33	-0.052	72*	0.3	90*	0.1
Cc1cc2c3nonc3ccc2n1-c1ccccc1	1.1	-0.3	18	0.8	-1	1
Cc1ccc(CNC(=O)COC(=O)c2c(C)noc2C)cc1	0.042	1.3	86*	0.1	6	0.9
CCN(CC(=O)N1CCc2ccccc2C1)S(=O)(=O)c1ccc2ccccc2c1	.	0.93	39	0.6	-143	2.4*
Cc1nc(N2CCN(C(=O)c3ccc(Cl)cc3)CC2)c(C#N)c2c1COC(C)(C)C2	.	-0.11	83*	0.2	50*	0.5
O=C(c1ccc(Br)o1)N1CCN(C/C=C/c2ccccc2)CC1	-3.7*	1.4	65*	0.4	63*	0.4
O=C(CC(c1ccccc1)c1ccccc1)Nc1ccc(Cl)cn1	.	-1.1	11	0.9	0	1
C=CCC(Nc1ccco1)c1ccccc1 (stereo not drawn)	0.007	0.47	-10	1.1	-10	1.1
CCC(=O)Oc1ccc(C(=O)Nc2ccc3c(c2)C(=O)N(C2CCCCC2)C3=O)cc1	.	0.24	24	0.8	58*	0.4
O=C(CSc1nc2ccccc2o1)Nc1nc2c(s1)CCCC2	-2.4*	.	.	.	.	.
c1ccc2c(c1)nnn2-c1ncnc2sc3c(c12)CCCC3	1.1	-0.027	11	0.9	-107	2.1*
Cn1c(N)c(C(=O)COC(=O)C2(c3ccc(Cl)cc3)CCCC2)c(=O)n(C)c1=O	.	-0.85	58*	0.4	-13	1.1
COc1ccc2c(c1)CCc1c(C(=O)NCCCn3ccnc3)noc1-2	0.55	1.9	82*	0.2	69*	0.3
SMILES	D1 allo mod	hDAT+cocaine	CYP2C19 inh	CYP2C19 activ	CYP2C9 inh	CYP2C9 act
Cc1ccc(SCCNC(=S)Nc2ccc(C)c(C)c2)cc1	.	0.3	44	0.6	29	0.7
CSCCC(NC(=O)C1CC1)c1nc2ccccc2[nH]1 (stereo not drawn)	-1.1	0.54	13	0.9	6	0.9
O=Nc1c(O)n(Cc2ccc(Cl)cc2Cl)c2ccccc12	.	-0.87	33	0.7	60*	0.4
COc1cccc(-c2nnn(CC(=O)Nc3cc(OC)c(NC(=O)c4ccco4)cc3OC)n2)c1	.	1.1	35	0.7	54*	0.5
COc1ccccc1C(CCN(Cc1cccs1)C(C)=O)c1ccco1 (stereo not drawn)	-1.1	0.76	92*	0.1	90*	0.1
CN1CCN(c2nc3c(c(=O)[nH]c(=O)n3C)n2CCOc2ccccc2)CC1	-2.1	0.0023	-3	1	-2	1
O=C(O)CCc1ccc(-c2ccc(Br)cc2)n1Cc1ccco1	0.68	0.055	26	0.7	-8	1.1
COc1ccc(OC)c(C2=NOC(C(=O)NCC3CCCO3)C2)c1 (stereo not drawn)	.	0.46	34	0.7	-133	2.3*
CCN(c1ccccc1)S(=O)(=O)c1ccc(NCC2COc3ccccc3O2)nc1 (stereo not drawn)	1.7	0.48	52*	0.5	84*	0.2
O=C(COC(=O)C1(c2ccc(Cl)cc2)CCCC1)NC1CCS(=O)(=O)C1 (stereo not drawn)	.	-0.6	27	0.7	4	1
CCn1c(SCC(=O)c2[nH]c(C)c(C(C)=O)c2C)nnc1-c1ccncc1	1.6	-0.41	66*	0.3	8	0.9
CCOC(=O)C1=C(c2ccccc2)NC(SCC(=O)Nc2ccc(C)cc2)=C(C#N)C1c1ccco1 (stereo not drawn)	-0.035	0.45	4	1	65*	0.4
CC(C)(C)n1nnnc1C(c1ccncc1)N(Cc1ccccc1)Cc1ccco1 (stereo not drawn)	.	0.57	74*	0.3	87*	0.1
C/C(N)=C(/C#N)C(=O)COC(=O)c1ccncc1	-0.26	0.32	65*	0.4	42	0.6
Cc1ccc(CNC(=O)C2CCC(=O)N2CCc2ccccc2)cc1 (stereo not drawn)	.	-0.2	10	0.9	-9	1.1
C=CCOc1cccc(C2/C(=C(/O)c3ccccc3)C(=O)C(=O)N2CCCN2CCOCC2)c1 (stereo not drawn)	-0.33	.	.	.	.	.
CCOC(=O)c1c(NC(=O)c2nn(CC)cc2Br)sc(C)c1C	1.7	0.25	20	0.8	76*	0.2
COc1ccc(N2C(=O)CC(N3CCN(C4CCc5ccccc5C4)CC3)C2=O)cc1 (stereo not drawn)	-0.35	-1.3	3	1	-3	1
Cc1c(NC(=O)C2CC(c3c(F)cccc3Cl)=NO2)c(=O)n(-c2ccccc2)n1C (stereo not drawn)	-0.29	-0.017	-5	1.1	-10	1.1
Cn1c(=O)c2cc(S(=O)(=O)N3CCC(c4ccccc4)CC3)ccc2n(C)c1=O	-0.016	0.48	20	0.8	68*	0.3
C/C(N)=C(/C#N)C(=O)COc1ncnc2ccc(Br)cc12	0.049	-0.16	21	0.8	11	0.9
CC(C)CNC(=O)c1cccc(NC(=O)c2ccc(NC(=O)c3ccco3)cc2)c1	-0.42	-0.32	10	0.9	21	0.8
CCNC(=O)C1CCCN1S(=O)(=O)c1ccc(C)cc1 (stereo not drawn)	.	-1.3	.	.	.	.
COc1ccc(N2CCN(c3ncnc4c3nnn4Cc3ccccc3Cl)CC2)cc1	.	-0.14	.	.	.	.
CCCNc1nc(-c2ccccc2)c(C(=O)OCC)cc1C#N	.	-0.026	27	0.7	57*	0.4
O=C(CSc1ccccn1)Nc1nncs1	.	0.49	.	.	.	.
O=C(c1cccs1)N1CCN(S(=O)(=O)N2CCOCC2)CC1	0.54	1.6	58*	0.4	-9	1.1

Source: PubChem BioAssay (several laboratories)
